Screens as filed in PubChem.
This is a sample that favours compounds with a hit; in the whole collection about 4.3% have one here.
D3 antag: qHTS of D3 Dopamine Receptor Antagonist: qHTS. D(3) dopamine receptor (Homo sapiens), P35462. D3R cells, DiscoveRx beta-arrestin luminescence, antagonist mode; hits give low values. max response, negative = inhibition, %. hit rate 2.5% among 360,000; in the data active = max response below about -50%; inconclusive = no clear call, values can overlap the other calls; note: % is set by controls: 0 for no effect and ±100 for the full control effect
Target sequence (P35462 whole entry, looked up): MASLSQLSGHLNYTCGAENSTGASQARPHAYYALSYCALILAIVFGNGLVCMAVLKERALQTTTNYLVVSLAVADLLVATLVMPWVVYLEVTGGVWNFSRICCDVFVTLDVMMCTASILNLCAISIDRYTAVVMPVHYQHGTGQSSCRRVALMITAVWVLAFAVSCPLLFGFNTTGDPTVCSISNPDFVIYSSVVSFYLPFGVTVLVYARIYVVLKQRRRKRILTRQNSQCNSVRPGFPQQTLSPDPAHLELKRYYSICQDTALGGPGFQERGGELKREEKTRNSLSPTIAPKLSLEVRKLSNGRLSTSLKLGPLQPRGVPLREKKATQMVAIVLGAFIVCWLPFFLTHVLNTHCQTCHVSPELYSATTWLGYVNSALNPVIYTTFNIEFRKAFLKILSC
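Cells plated overnight at 1500 cells/well, then exposed to library compounds with dopamine controls for 90 minutes at 37 degrees C. DiscoveRx reagent added for 30–60 minutes at room temperature; luminescence read, quantitative HTS format.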
GLP1R inv ag: qHTS of GLP-1 Receptor Inverse Agonists (Inhibition Mode); Glucagon-like peptide 1 receptor (Homo sapiens), P43220; HEK293 GLP-1R CRE-luciferase, luminescence, 24 h; GLP-1R form is constitutively active; Potency, µM (highest dose often 38.3 µM), without a hit: at the top dose activity change, negative = inhibition, most hits filed as inhibitors; hit rate 1.6% among 410,000; note: potency is the fitted concentration of half-maximal effect; % is set by controls: 0 for no effect and ±100 for the full control effect; nearly all actives have a fitted effect of over 55% in size
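Constitutively active GLP-1R drives a cAMP-responsive luciferase in stably transfected HEK293 cells; test compounds are added after overnight (12 h) attachment and left 24 hr, and signal loss in luminescence marks inhibition.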
D3 ag: qHTS of D3 Dopamine Receptor Agonist: qHTS; D3R DiscoveRx beta-arrestin cells, luminescence, 90 min; D(3) dopamine receptor (Homo sapiens), P35462; max activation, %; hit rate 0.58% among 410,000; in the data active = max activation above about 30%; note: 0% is about no effect
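Agonist-mode cell screen: cells plated at 1500/well and incubated overnight at 37 °C, then exposed to library compounds for 90 min at 37 °C. Detection reagent was added for 30–60 min at room temperature, and luminescence was read.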
GLP1R ag: qHTS of GLP-1 Receptor Agonists; Glucagon-like peptide 1 receptor (Homo sapiens), P43220; HEK293 GLP-1R CRE-luciferase, luminescence, 4-6 h; cells express a hypersensitive GLP-1R form; Potency, µM (titrated, usually from 45.6 µM), for the others: at the top dose activation, actives largely listed as activators; hit rate 0.007% among 380,000; AID 624172, 2012; note: potency is the fitted concentration of half-maximal effect; % of control where 0% means no effect
The depositor's hits bear a star; ? = inconclusive; · = no result shown; ! = a repeat was not active. Unless noted, calls come from the whole dose curve; as a rule, active = well fitted curve in the direction sought with a large enough effect; inconclusive = small, poorly fitted or top-dose-only effect, or another doubt; inactive = no such curve, though single readings can be large; an effect the other way counts as inactive or inconclusive.

SMILES | D3 antag | GLP1R inv ag | D3 ag | GLP1R ag
Cc1cccnc1C(NC(=O)C1CCN(CCOc2ccc(Cl)cc2Cl)CC1)c1ccc(Cl)cc1 (configuration not stated) | 36 | ? | 41* | -2%
Cc1cccc(NC(=O)c2ccc(-n3c(C)nnc3C)cc2)c1 | · | 11% | 5 | ·
CC[C@@]1([C@@H]2O[C@@H]([C@H]3O[C@@](O)(CO)[C@H](C)C[C@@H]3C)C[C@@H]2C)CC[C@H]([C@]2(C)CC[C@]3(C[C@H](O)[C@@H](C)[C@@H]([C@@H](C)[C@@H](OC)[C@H](C)C(=O)O)O3)O2)O1 (stereo in doubt) | · | · | 75*! | ·
Cc1cc(C)nc(Nc2ccccc2Cl)n1 | -70* | 8% | -15 | -1%
CN(Cc1cc(Br)cc(Br)c1N)C1CCCCC1 | · | · | -20 | -5%
O=S(=O)(c1ccc(Br)cc1)c1nnn2c1nc(NCCc1ccccc1)c1sccc12 | · | -4% | -6 | ·
CC(C)[C@H]1CN=C2N(CCNC(=O)CCC3CCCCC3)[C@H](Cc3ccc(O)cc3)CN21 | -83* | -3% | -62 | -6%
Cc1ccc(CCNC(=O)c2ccc(CS(=O)(=O)c3ccc(Br)cc3)o2)cc1 | · | 0% | 4 | ·
Nc1ccn([C@@H]2O[C@H](C(=O)N(CCC3=CCCCC3)CC3CC3)[C@@H](O)[C@H]2O)c(=O)n1 | -29 | 14% | 40* | 9%
CC(=O)c1ccc(NC(=O)c2cnn3ccccc23)cc1 | -18 | 2.5µM* | 3 | -6%
O=C(CSCc1nc2ccccc2[nH]1)Nc1ccc2ccccc2c1 | -6 | 0% | -23 | 5%
O=C(Cc1ccc(F)cc1)NCc1ccc2c(c1)CCN2C(=O)c1ccc(F)cc1 | · | 13% | 5 | ·
COc1ccc(NS(=O)(=O)c2cccc(C(=O)N/N=C/c3cccs3)c2)cc1 | -52* | 0% | -18 | -4%
Cc1nn(-c2ccc(Cl)cc2)c2nc(-c3cccnc3)cc(C(F)(F)F)c12 | · | 3% | 4 | ·
Cc1cnc(=O)[nH]c1SCc1ccc(C(F)(F)F)cc1 | -5 | ? | 31* | 3%
CC1CCCN(CCCOc2ccc(Br)cc2Cl)C1 (configuration not stated) | -77* | ? | -12 | 0%
COc1ccccc1NC(=O)C(Cc1ccccc1)NS(=O)(=O)c1ccc2c(c1)c(=O)n(C)c(=O)n2C (configuration not stated) | · | -6% | -19 | 0%
CC[C@H]1OC(=O)[C@H](C)[C@@H](O[C@H]2C[C@@](C)(OC)[C@@H](O)[C@H](C)O2)[C@H](C)[C@@H](O[C@@H]2O[C@H](C)C[C@H](N(C)C)[C@H]2O)[C@](C)(O)C[C@@H](C)[C@@H]2N[C@@H](COCCOC)O[C@@H]([C@H]2C)[C@]1(C)O | · | · | -8 | ·
CCN1CCN(Cc2ccc(NC(=O)c3cc(NC(=O)c4nccnc4N)cc(OC)c3)cc2C(F)(F)F)CC1 | 11 | ? | -16 | -2%
CO[C@@H]1[C@@H](O[C@@H]2O[C@H](C)[C@@H](O[C@H]3C[C@@](C)(O)[C@@H](OC(=O)CC(C)C)[C@H](C)O3)[C@H](N(C)C)[C@H]2O)[C@@H](CC=O)C[C@@H](C)[C@@H](O)/C=C/C=C/C[C@@H](C)OC(=O)C[C@H]1O | · | · | 11 | ·
COc1ccccc1C1NC=C([N+](=O)[O-])C=C1[N+](=O)[O-] (configuration not stated) | -62* | 32% | -19 | -2%
CCOC(=O)C1CCCCN1Cc1cccc(OC)c1OC (configuration not stated) | -108* | ? | -9 | -5%
O=C1O[C@@H]2[C@@H](O)[C@H](O)O[C@@H]2[C@H]1O | · | · | -7 | ·
O=C(CCN1CCN(c2ccccc2F)CC1)Nc1cccc(F)c1 | -63* | -23% | 15 | 5%
Cc1ccsc1CN(C)C(=O)CN1C(=O)NC(c2ccccc2)(c2ccccc2)C1=O | 6 | ? | 5 | 9%
SMILES | D3 antag | GLP1R inv ag | D3 ag | GLP1R ag
O=[N+]([O-])c1cc([N+](=O)[O-])c2cc3ccccc3nc2c1 | -80* | 22% | -28 | 5%
CCN(CC)CCCNc1oc(/C=C/c2ccc(OC)c(OC)c2)nc1C#N | · | 4% | -2 | ·
CCOc1ccccc1N1CCN(c2nc3ccccc3nc2C(C#N)C(=O)OC(C)C)CC1 (configuration not stated) | 27 | 5µM* | 6 | 2%
Cc1ccc(Cl)cc1N1CCN(C(=O)c2cccn2-c2nnc(N3CCCCC3)s2)CC1 | · | 15% | -6 | ·
COc1ccc(-c2cc(C(=O)NCC3CCCCC3)[nH]n2)c(C)c1 | -79* | 7% | -31 | 11%
OCc1ccnc2c(O)cccc12 | 5 | 8.9µM* | -7 | -6%
CC(=O)c1cc(CN2CCN(CCC(C)C)C(CCO)C2)cs1 (configuration not stated) | 2 | ? | -12 | 1%
CCCNC(=O)C1CCN(Cc2cc3ccccc3n2Cc2ccccc2)CC1 | · | ? | -14 | ·
Cc1ccc(CN2CCN(Cc3ccc(C)s3)CC2CCO)cc1 (configuration not stated) | -96* | ? | -19 | 9%
O=C(Nc1ccccc1)c1ccccc1Oc1ccc(C(F)(F)F)cc1[N+](=O)[O-] | -5 | ? | 4 | -8%
CCN(Cc1ccccc1OC)CC1CCCN(CCc2cccc(OC)c2)C1 (configuration not stated) | -22 | ? | -7 | -14%
CCOC(=O)c1cccnc1SCC(=O)N(CC)c1cccc(C)c1 | 15 | ? | 1 | 22%
CCN1C=C(Cc2ccc(OC)cc2)C2=C(C1)C(c1ccc(OC)cc1)C(C#N)=C(N)O2 (configuration not stated) | -10 | 6.3µM* | -3 | 3%
CCCN(C(=O)c1cc2c(=O)n(CC)c3ccccc3c2s1)c1ccccc1F | · | -26% | -4 | -1%
COc1cccc(/C=N/n2nnnc2N)c1OCc1ccccc1Cl | -17 | 0% | 5 | -8%
CC1(C)CC2C1CCC1(O)CC2(C)CCC1N(O)c1ccc(C(=O)NCCO)cn1 (configuration not stated) | 30 | ? | 40* | -4%
O=S(=O)(c1ccc(Br)s1)N1CCN(c2ncccn2)CC1 | -79* | 2% | -17 | -20%
CCOc1ccc(C(C(=O)NCC2CCCO2)N(CCc2cccc(C)c2)C(=O)c2snc(C(N)=O)c2N)cc1 (configuration not stated) | 6 | 7.9µM* | 7 | 0%
O=C(Nc1cccc(-c2nc3ccccc3o2)c1)c1cccc2c(Cl)cccc12 | · | -5% | 5 | -2%
O=C(c1ccc(Cn2cc(Br)cn2)o1)n1cccn1 | -52* | -7% | -2 | -6%
O=C1[C@@H]2CSC(c3ccc(F)cc3)N2C(=O)N1c1ccc(Cl)cc1 (some centres not stated) | · | ? | 0 | 1%
O=C(OCc1cn([C@H]2CN(C(=O)C3CCCCC3)[C@@H](c3ccc(Cl)cc3)C[C@@H]2O)nn1)c1ccccc1 | -5 | 11µM* | 3 | 1%
O=S(=O)(c1ccc(OCC(O)CN2CCCC2)cc1)N1CCOCC1 (configuration not stated) | 3 | 18% | 3 | -11%
Cc1cccc(N2CCN(C(=O)c3ccc4nc(N5CCC(C)CC5)sc4c3)CC2)c1C | · | ? | -2 | ·
CC(=O)c1c(C)n([O-])c2cc(C)ccc2[n+]1=O | -51* | 17% | -3 | 6%
O=C(Nc1ccc(Br)cc1F)C(NS(=O)(=O)c1cccc2nsnc12)c1ccccc1 (configuration not stated) | · | ? | -5 | ·
COc1ccc(-c2oc3ncn4nc(COc5cccc(C)c5C)nc4c3c2-c2ccc(OC)cc2)cc1 | · | 3% | -6 | -5%
Cc1[nH]c2ccc(C(=O)OC(C)C(=O)NCc3ccccc3)cc2c1C (configuration not stated) | 12 | ? | -4 | 9%
CNCCOc1ccc(Cl)c(Cl)c1 | -62* | ? | 13 | 2%
C=CS(=O)(=O)c1ccc(Oc2ccc(S(=O)(=O)C=C)cc2)cc1 | -91* | ? | -32 | -24%
